Binding signal data for 21 molecules are collected here from PMC9911399, “Two distinct binding modes provide the RNA-binding protein RbFox with extraordinary sequence specificity”.

Substitutions are numbered along the chain they refer to; changes in the protein carry UniProt numbers. In all, about 16,000 sequences were measured (“ka relative to ugcaugu”: median about 0.0091, highest 2% from about 0.032 on). Only a selection was taken, and the highest values are over-represented in it overall.

The labels stand for the following.
T1: RBFOX1 RRM (Homo sapiens, UniProt Q9NWB1 109-208)
T1 sequence: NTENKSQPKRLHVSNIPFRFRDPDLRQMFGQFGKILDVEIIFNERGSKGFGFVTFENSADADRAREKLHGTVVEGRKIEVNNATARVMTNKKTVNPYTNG

B1: GGUGGAA (DNA:RNA)
RNA: GGGAGACCGGAAUUCAGAUUGUCCGGUGGAAUUAAAUCCCGUCGUAGCCACCA
DNA 1: CAATCTGAATTCCGGTCTCCC
DNA 2: TGGTGGCTACGACGGGATT
B2: UGGCGAC (DNA:RNA)
RNA: B1 RNA with G25U, U27G, G28C, A31C
DNA 1: CAATCTGAATTCCGGTCTCCC
DNA 2: TGGTGGCTACGACGGGATT
B3: CCGGGGC (DNA:RNA)
RNA: B1 RNA with G25C, G26C, U27G, A30G, A31C
DNA 1: CAATCTGAATTCCGGTCTCCC
DNA 2: TGGTGGCTACGACGGGATT
B4: ACUCUUG (DNA:RNA)
RNA: B1 RNA with G25A, G26C, G28C, G29U, A30U, A31G
DNA 1: CAATCTGAATTCCGGTCTCCC
DNA 2: TGGTGGCTACGACGGGATT
B5: GAGUGCG (DNA:RNA)
RNA: B1 RNA with G26A, U27G, G28U, A30C, A31G
DNA 1: CAATCTGAATTCCGGTCTCCC
DNA 2: TGGTGGCTACGACGGGATT
B6: UGCCUUA (DNA:RNA)
RNA: B1 RNA with G25U, U27C, G28C, G29U, A30U
DNA 1: CAATCTGAATTCCGGTCTCCC
DNA 2: TGGTGGCTACGACGGGATT
B7: UUUUCUC (DNA:RNA)
RNA: B1 RNA with G25U, G26U, G28U, G29C, A30U, A31C
DNA 1: CAATCTGAATTCCGGTCTCCC
DNA 2: TGGTGGCTACGACGGGATT
B8: UUGUCUC (DNA:RNA)
RNA: GGGAGACCGGAAUUCAGAUUGUCCUUGUCUCUUAAAUCCCGUCGUAGCCACCA
DNA 1: CAATCTGAATTCCGGTCTCCC
DNA 2: TGGTGGCTACGACGGGATT
B9: UUCAGGC (DNA:RNA)
RNA: B8 RNA with G27C, U28A, C29G, U30G
DNA 1: CAATCTGAATTCCGGTCTCCC
DNA 2: TGGTGGCTACGACGGGATT
B10: AGCAUGG (DNA:RNA)
RNA: B1 RNA with G25A, U27C, G28A, G29U, A30G, A31G
DNA 1: CAATCTGAATTCCGGTCTCCC
DNA 2: TGGTGGCTACGACGGGATT
B11: CAGCAUC (DNA:RNA)
RNA: B8 RNA with U25C, U26A, U28C, C29A
DNA 1: CAATCTGAATTCCGGTCTCCC
DNA 2: TGGTGGCTACGACGGGATT
B12: CAGCAUA (DNA:RNA)
RNA: B8 RNA with U25C, U26A, U28C, C29A, C31A
DNA 1: CAATCTGAATTCCGGTCTCCC
DNA 2: TGGTGGCTACGACGGGATT
B13: ACCAUGC (DNA:RNA)
RNA: B8 RNA with U25A, U26C, G27C, U28A, C29U, U30G
DNA 1: CAATCTGAATTCCGGTCTCCC
DNA 2: TGGTGGCTACGACGGGATT
B14: AGCCAUG (DNA:RNA)
RNA: B1 RNA with G25A, U27C, G28C, G29A, A30U, A31G
DNA 1: CAATCTGAATTCCGGTCTCCC
DNA 2: TGGTGGCTACGACGGGATT
B15: AUGCUGC (DNA:RNA)
RNA: B8 RNA with U25A, U28C, C29U, U30G
DNA 1: CAATCTGAATTCCGGTCTCCC
DNA 2: TGGTGGCTACGACGGGATT
B16: CAGCAUG (DNA:RNA)
RNA: B8 RNA with U25C, U26A, U28C, C29A, C31G
DNA 1: CAATCTGAATTCCGGTCTCCC
DNA 2: TGGTGGCTACGACGGGATT
B17: ACCAUGG (DNA:RNA)
RNA: GGGAGACCGGAAUUCAGAUUGUCCACCAUGGUUAAAUCCCGUCGUAGCCACCA
DNA 1: CAATCTGAATTCCGGTCTCCC
DNA 2: TGGTGGCTACGACGGGATT
B18: AUGCUUG (DNA:RNA)
RNA: B17 RNA with C26U, C27G, A28C, G30U
DNA 1: CAATCTGAATTCCGGTCTCCC
DNA 2: TGGTGGCTACGACGGGATT
B19: ACCAUGU (DNA:RNA)
RNA: B17 RNA with G31U
DNA 1: CAATCTGAATTCCGGTCTCCC
DNA 2: TGGTGGCTACGACGGGATT
B20: AGCAUGU (DNA:RNA)
RNA: B17 RNA with C26G, G31U
DNA 1: CAATCTGAATTCCGGTCTCCC
DNA 2: TGGTGGCTACGACGGGATT
B21: AGCAUUG (DNA:RNA)
RNA: B17 RNA with C26G, G30U
DNA 1: CAATCTGAATTCCGGTCTCCC
DNA 2: TGGTGGCTACGACGGGATT

This assay concerns the target T1, RBFOX1 RRM. In words: EMSA; HiTS-Eq, 1 nM pool, 10 min; buffer printed only for the single-RNA assays: 10 mM Tris pH 7.5, 150 mM NaCl, 3.4 mM EDTA, 0.001% NP-40, 30 C. Particulars: tags: His6 N-terminal (pET28a); label: 5' 32P. An outline of the steps: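 Purified RbFox RRM (wild type or mutant) was equilibrated for 10 min in 50 µL with 1 nM of a 5′-radiolabelled pool of RNA with 7 randomized nucleotides, its flanks annealed to DNA oligonucleotides, across increasing protein concentrations. Free RNA was separated by 8% native PAGE, excised, reverse-transcribed, PCR-barcoded and sequenced on an Illumina HiSeq 2500. Relative association constants came from read-count changes of each variant against the control reaction, normalised to the cognate motif.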
B1: the binding signal was 0.00994 KA relative to UGCAUGU.

Consider B2, for which the binding signal was 0.00695 KA relative to UGCAUGU.

As for B3, the binding signal was 0.0147 KA relative to UGCAUGU.

Regarding B4, the binding signal is 0.0078 KA relative to UGCAUGU.

As to B5, the binding signal is 0.0156 KA relative to UGCAUGU.

For B6, the binding signal was 0.00671 KA relative to UGCAUGU.

With B7, the binding signal is 0.0162 KA relative to UGCAUGU.

As to B8, the binding signal is 0.0203 KA relative to UGCAUGU.

Regarding B9, the binding signal is 0.0127 KA relative to UGCAUGU.

As to B10, the binding signal is 0.347 KA relative to UGCAUGU.

On to B11, for which the binding signal was 0.0124 KA relative to UGCAUGU.

As for B12, the binding signal is 0.00331 KA relative to UGCAUGU.

B13: the binding signal was 0.00513 KA relative to UGCAUGU.

For the molecule B14, the binding signal is 0.0102 KA relative to UGCAUGU.

In the case of B15, the binding signal is 0.00746 KA relative to UGCAUGU.

For B16, the binding signal is 0.665 KA relative to UGCAUGU.

On to B17, for which the binding signal is 0.00726 KA relative to UGCAUGU.

On to B18, for which the binding signal is 0.0339 KA relative to UGCAUGU.

In the case of B19, the binding signal was 0.00472 KA relative to UGCAUGU.

Take B20: the binding signal is 0.738 KA relative to UGCAUGU.

With B21, the binding signal is 0.0104 KA relative to UGCAUGU.
